Where “and” joins values, the source holds several entries; their conditions need not be identical. Identical values can stand only once. Inconclusive results are not listed. Calls of active or inactive are those of the source. Unless noted, calls come from the whole dose curve; as a rule, active = well fitted curve in the direction sought with a large enough effect; inconclusive = small, poorly fitted or top-dose-only effect, or another doubt; inactive = no such curve, though single readings can be large; an effect the other way counts as inactive or inconclusive.
What was measured:
[1] = target: ATP-dependent 6-phosphofructokinase (Trypanosoma brucei brucei) (UniProt O15648); test: qHTS Assay to Find Inhibitors of T. brucei phosphofructokinase: hit validation (AID 492961);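 note: luminescence reports ADP formed as PFK phosphorylates fructose-6-phosphate with ATP; % is set by controls: 0 for no effect and ±100 for the full control effect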
Chain of ATP-dependent 6-phosphofructokinase (Trypanosoma brucei brucei) (O15648 whole entry, looked up): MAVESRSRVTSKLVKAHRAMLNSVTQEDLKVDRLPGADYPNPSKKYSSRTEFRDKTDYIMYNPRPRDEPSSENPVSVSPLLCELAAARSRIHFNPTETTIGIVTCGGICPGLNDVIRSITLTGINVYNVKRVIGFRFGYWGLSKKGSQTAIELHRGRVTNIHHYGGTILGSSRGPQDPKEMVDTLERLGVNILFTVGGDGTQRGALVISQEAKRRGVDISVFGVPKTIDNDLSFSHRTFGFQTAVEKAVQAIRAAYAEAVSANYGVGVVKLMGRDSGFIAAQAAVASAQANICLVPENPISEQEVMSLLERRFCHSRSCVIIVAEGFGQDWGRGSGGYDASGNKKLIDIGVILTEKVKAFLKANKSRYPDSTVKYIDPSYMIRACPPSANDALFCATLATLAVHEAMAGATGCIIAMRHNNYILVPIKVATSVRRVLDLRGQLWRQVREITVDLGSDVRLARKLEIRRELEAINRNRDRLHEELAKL
Outline: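 Inhibition of parasite PFK is measured as reduced ADP formation, quantified via luciferase after ATP depletion. Assay used 0.1 mM ATP, 0.5 mM F6P, 1.25 nM enzyme, 45 min incubation.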

[2] = target: Luciferin 4-monooxygenase (Photinus pyralis) (UniProt P08659); test: Biochemical firefly luciferase enzyme assay for NPC (AID 624030);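 note: purified P. pyralis luciferase at 10 nM with luciferin and ATP substrate; 0% = DMSO and -100% = full luciferase inhibition by PTC124 control; nearly all actives have a fitted effect of over 70% in size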
Chain of Luciferin 4-monooxygenase (Photinus pyralis) (P08659 whole entry, looked up): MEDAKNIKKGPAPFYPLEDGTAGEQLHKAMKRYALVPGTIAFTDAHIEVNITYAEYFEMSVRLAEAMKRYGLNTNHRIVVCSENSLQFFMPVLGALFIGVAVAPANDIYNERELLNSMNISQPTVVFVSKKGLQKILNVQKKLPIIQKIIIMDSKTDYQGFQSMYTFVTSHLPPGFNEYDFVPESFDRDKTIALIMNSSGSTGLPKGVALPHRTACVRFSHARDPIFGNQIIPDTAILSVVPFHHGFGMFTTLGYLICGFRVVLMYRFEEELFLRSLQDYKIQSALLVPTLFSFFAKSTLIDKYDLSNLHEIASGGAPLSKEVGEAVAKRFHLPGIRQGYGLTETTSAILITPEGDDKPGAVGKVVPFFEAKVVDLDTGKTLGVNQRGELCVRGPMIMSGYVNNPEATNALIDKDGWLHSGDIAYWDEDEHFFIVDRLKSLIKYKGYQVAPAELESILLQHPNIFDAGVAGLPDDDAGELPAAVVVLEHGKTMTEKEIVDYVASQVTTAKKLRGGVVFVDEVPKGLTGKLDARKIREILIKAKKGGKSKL
Outline: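 Purified P. pyralis luciferase at 10 nM in 50 mM Tris Acetate (final), luminescence read within 5 minutes of enzyme addition to compounds. Activity normalised to PTC124 versus DMSO; concentration-response curves classed by r2, magnitude and activity.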

[3] = S16 Schwann cell PMP22 intronic element beta-lactamase assay (AID 624044; calls by dose curve;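 note: 0% = DMSO and -100% = potassium clavulanate positive control; nearly all actives have a fitted effect of over 15% in size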)
Outline: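 Beta-lactamase reporter under a PMP22 intronic regulatory element in stable S16 rat Schwann cells; 24 h compound exposure. 460 nm blue signal normalized between DMSO (0%) and potassium clavulanate, with 535 nm FRET tracking viability; curves classed by r2 and response.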

[4] = Primary qHTS for inhibitors of nuclear receptor binding SET domain protein 2 (NSD2) in an isogenic RCH-ACV NSD2 p.E1099K mutant (9B) (AID 1645876); note: potency is the fitted concentration of half-maximal effect; nearly all actives have a fitted effect of over 70% in size
[5] = Primary qHTS for inhibitors of nuclear receptor binding SET domain protein 2 (NSD2) in an RCH-ACV wild type WT cells (2C) (AID 1645877); note: potency is the fitted concentration of half-maximal effect; nearly all actives have a fitted effect of over 70% in size
[6] = target: Glutathione peroxidase 1 (Homo sapiens) (UniProt P07203); test: Primary qHTS Assay for Inhibitors of Recombinant Selenoprotein Glutathione Peroxidase 1 (GPX1) (AID 1845191); note: nearly all actives have a fitted effect of over 65% in size; for activity, negative = inhibition: % is set by controls: 0 for no effect and ±100 for the full control effect
Chain of Glutathione peroxidase 1 (Homo sapiens) (P07203 whole entry, looked up): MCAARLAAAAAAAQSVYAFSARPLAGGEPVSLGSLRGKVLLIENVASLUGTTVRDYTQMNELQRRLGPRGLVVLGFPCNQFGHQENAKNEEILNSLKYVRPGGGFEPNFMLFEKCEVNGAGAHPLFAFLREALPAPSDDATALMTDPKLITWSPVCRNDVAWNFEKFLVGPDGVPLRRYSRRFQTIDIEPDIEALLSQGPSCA
Outline: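 GR-coupled readout: NADPH consumption tracked by fluorescence, ex 340/em 450 nm, at t=0 and after 15 min at RT. Final mix 10 nM GPX1, 1 mM GSH, 0.5 mM CHP, 0.5 mM NADPH, 100 nM GR, 0.01% BSA, following 30 min enzyme–compound preincubation.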

[7] = target: Phospholipid hydroperoxide glutathione peroxidase GPX4 (Homo sapiens) (UniProt P36969); test: Primary qHTS Assay for Inhibitors of Recombinant Selenoprotein Glutathione Peroxidase 4 (GPX4) (AID 1845192); conditions: outcome: dose series up to 50 µM unless noted; note: % is set by controls: 0 for no effect and ±100 for the full control effect; nearly all actives have a fitted effect of over 65% in size
Chain of Phospholipid hydroperoxide glutathione peroxidase GPX4 (Homo sapiens) (P36969 whole entry, looked up): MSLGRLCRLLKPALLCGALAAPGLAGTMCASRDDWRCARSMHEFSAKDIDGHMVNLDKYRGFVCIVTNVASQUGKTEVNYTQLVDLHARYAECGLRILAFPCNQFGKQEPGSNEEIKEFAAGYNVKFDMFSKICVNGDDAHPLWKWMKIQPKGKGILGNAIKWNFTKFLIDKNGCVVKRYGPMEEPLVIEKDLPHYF
Outline: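 Steps: GPX4 plus compound, 30 min RT; add GR/GSH/NADPH master mix; start with cumene hydroperoxide; read 340/450 nm fluorescence at 0 and 15 min. Finals were 200 nM GPX4, 1 mM GSH, 0.5 mM CHP, 0.5 mM NADPH, 100 nM GR.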

[8] = qHTS drug screen for cell cycle checkpoint inhibitors in PARPi-resistant BRCA-mutant ovarian cancer cell lines. (AID 1963452; calls by dose curve); conditions: PEO1/OlaR viability, CellTiter-Glo luminescence, 96 h, stronger effect = lower value
Outline: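 PEO1, PEO4 and PEO1/OlaR ovarian cancer cells, 600 per well, exposed 96 h at 37C to a dilution series. Viability read by CellTiter-Glo luminescence, normalized to DMSO and empty wells; activity summarized as Z-AUC.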

[9] = qHTS profiling for inhibitors of Plasmodium falciparum proliferation (AID 504749);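 note: 0% = DMSO vehicle and full inhibition = artemisinin control; nearly all actives have a fitted effect of over 60% in size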; conditions: P. falciparum in erythrocytes, SYBR Green DNA, 72 h, at 28.7 µM (top of the series)
Outline: (§1)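 Each compound contacts P. falciparum-infected red blood cells for 72 h at 37 C; lysis buffer (Tris, EDTA, saponin, Triton X, SYBR Green I) is added and fluorescence measured next morning; values normalized to controls.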

3D7 = test: as above; conditions: P. falciparum in erythrocytes, SYBR Green DNA, 72 h; series mostly up to 28.7 µM
Outline: as §1

AA1029 = test: as above; conditions: P. falciparum in erythrocytes, SYBR Green DNA, 72 h; series mostly up to 28.7 µM
Outline: as §1

AS120 = test: as above; conditions: P. falciparum in erythrocytes, SYBR Green DNA, 72 h; series mostly up to 28.7 µM
Outline: as §1

ATS189 = test: as above; conditions: P. falciparum in erythrocytes, SYBR Green DNA, 72 h; series mostly up to 28.7 µM
Outline: as §1

ATS95 = test: as above; conditions: P. falciparum in erythrocytes, SYBR Green DNA, 72 h; series mostly up to 28.7 µM
Outline: as §1

C2A = test: as above; conditions: P. falciparum in erythrocytes, SYBR Green DNA, 72 h; series mostly up to 28.7 µM
Outline: as §1

CP185 = test: as above; conditions: P. falciparum in erythrocytes, SYBR Green DNA, 72 h; series mostly up to 28.7 µM
Outline: as §1

CP191 = test: as above; conditions: P. falciparum in erythrocytes, SYBR Green DNA, 72 h; series mostly up to 28.7 µM
Outline: as §1

CP192 = test: as above; conditions: P. falciparum in erythrocytes, SYBR Green DNA, 72 h; series mostly up to 28.7 µM
Outline: as §1

CP194 = test: as above; conditions: P. falciparum in erythrocytes, SYBR Green DNA, 72 h; series mostly up to 28.7 µM
Outline: as §1

CP201 = test: as above; conditions: P. falciparum in erythrocytes, SYBR Green DNA, 72 h; series mostly up to 28.7 µM
Outline: as §1

CP203 = test: as above; conditions: P. falciparum in erythrocytes, SYBR Green DNA, 72 h; series mostly up to 28.7 µM
Outline: as §1

CP211 = test: as above; conditions: P. falciparum in erythrocytes, SYBR Green DNA, 72 h; series mostly up to 28.7 µM
Outline: as §1

CP215 = test: as above; conditions: P. falciparum in erythrocytes, SYBR Green DNA, 72 h; series mostly up to 28.7 µM
Outline: as §1

CP217 = test: as above; conditions: P. falciparum in erythrocytes, SYBR Green DNA, 72 h; series mostly up to 28.7 µM
Outline: as §1

CP237 = test: as above; conditions: P. falciparum in erythrocytes, SYBR Green DNA, 72 h; series mostly up to 28.7 µM
Outline: as §1

CP238 = test: as above; conditions: P. falciparum in erythrocytes, SYBR Green DNA, 72 h; series mostly up to 28.7 µM
Outline: as §1

CP247 = test: as above; conditions: P. falciparum in erythrocytes, SYBR Green DNA, 72 h; series mostly up to 28.7 µM
Outline: as §1

CP250 = test: as above; conditions: P. falciparum in erythrocytes, SYBR Green DNA, 72 h; series mostly up to 28.7 µM
Outline: as §1

CP252 = test: as above; conditions: P. falciparum in erythrocytes, SYBR Green DNA, 72 h; series mostly up to 28.7 µM
Outline: as §1

CP256 = test: as above; conditions: P. falciparum in erythrocytes, SYBR Green DNA, 72 h; series mostly up to 28.7 µM
Outline: as §1

CP260 = test: as above; conditions: P. falciparum in erythrocytes, SYBR Green DNA, 72 h; series mostly up to 28.7 µM
Outline: as §1

CP265 = test: as above; conditions: P. falciparum in erythrocytes, SYBR Green DNA, 72 h; series mostly up to 28.7 µM
Outline: as §1

CP266 = test: as above; conditions: P. falciparum in erythrocytes, SYBR Green DNA, 72 h; series mostly up to 28.7 µM
Outline: as §1

CP268 = test: as above; conditions: P. falciparum in erythrocytes, SYBR Green DNA, 72 h; series mostly up to 28.7 µM
Outline: as §1

CP269 = test: as above; conditions: P. falciparum in erythrocytes, SYBR Green DNA, 72 h; series mostly up to 28.7 µM
Outline: as §1

CP286 = test: as above; conditions: P. falciparum in erythrocytes, SYBR Green DNA, 72 h; series mostly up to 28.7 µM
Outline: as §1

CP291 = test: as above; conditions: P. falciparum in erythrocytes, SYBR Green DNA, 72 h; series mostly up to 28.7 µM
Outline: as §1

CP297 = test: as above; conditions: P. falciparum in erythrocytes, SYBR Green DNA, 72 h; series mostly up to 28.7 µM
Outline: as §1

CP305 = test: as above; conditions: P. falciparum in erythrocytes, SYBR Green DNA, 72 h; series mostly up to 28.7 µM
Outline: as §1

CP315 = test: as above; conditions: P. falciparum in erythrocytes, SYBR Green DNA, 72 h; series mostly up to 28.7 µM
Outline: as §1

CP325 = test: as above; conditions: P. falciparum in erythrocytes, SYBR Green DNA, 72 h; series mostly up to 28.7 µM
Outline: as §1

CP329 = test: as above; conditions: P. falciparum in erythrocytes, SYBR Green DNA, 72 h; series mostly up to 28.7 µM
Outline: as §1

CP335 = test: as above; conditions: P. falciparum in erythrocytes, SYBR Green DNA, 72 h; series mostly up to 28.7 µM
Outline: as §1

DFO2036 = test: as above; conditions: P. falciparum in erythrocytes, SYBR Green DNA, 72 h; series mostly up to 28.7 µM
Outline: as §1

Dd2 = test: as above; conditions: P. falciparum in erythrocytes, SYBR Green DNA, 72 h; series mostly up to 28.7 µM
Outline: as §1

FAB9 = test: as above; conditions: P. falciparum in erythrocytes, SYBR Green DNA, 72 h; series mostly up to 28.7 µM
Outline: as §1

GB4 = test: as above; conditions: P. falciparum in erythrocytes, SYBR Green DNA, 72 h; series mostly up to 28.7 µM
Outline: as §1

HB3 = test: as above; conditions: P. falciparum in erythrocytes, SYBR Green DNA, 72 h; series mostly up to 28.7 µM
Outline: as §1

JCK = test: as above; conditions: P. falciparum in erythrocytes, SYBR Green DNA, 72 h; series mostly up to 28.7 µM
Outline: as §1

N140 = test: as above; conditions: P. falciparum in erythrocytes, SYBR Green DNA, 72 h; series mostly up to 28.7 µM
Outline: as §1

P93_24 = test: as above; conditions: P. falciparum in erythrocytes, SYBR Green DNA, 72 h; series mostly up to 28.7 µM
Outline: as §1

P94_40 = test: as above; conditions: P. falciparum in erythrocytes, SYBR Green DNA, 72 h; series mostly up to 28.7 µM
Outline: as §1

PAD = test: as above; conditions: P. falciparum in erythrocytes, SYBR Green DNA, 72 h; series mostly up to 28.7 µM
Outline: as §1

PC15 = test: as above; conditions: P. falciparum in erythrocytes, SYBR Green DNA, 72 h; series mostly up to 28.7 µM
Outline: as §1

PC26 = test: as above; conditions: P. falciparum in erythrocytes, SYBR Green DNA, 72 h; series mostly up to 28.7 µM
Outline: as §1

PC49 = test: as above; conditions: P. falciparum in erythrocytes, SYBR Green DNA, 72 h; series mostly up to 28.7 µM
Outline: as §1

SC27B = test: as above; conditions: P. falciparum in erythrocytes, SYBR Green DNA, 72 h; series mostly up to 28.7 µM
Outline: as §1

TAB113 = test: as above; conditions: P. falciparum in erythrocytes, SYBR Green DNA, 72 h; series mostly up to 28.7 µM
Outline: as §1

TAB165 = test: as above; conditions: P. falciparum in erythrocytes, SYBR Green DNA, 72 h; series mostly up to 28.7 µM
Outline: as §1

C=C1/C(=C\C=C2/CCC[C@]3(C)[C@@H]([C@H](C)CCCC(C)(C)O)CC[C@@H]23)C[C@@H](O)C[C@@H]1O
active: Potency [4] 20.9 µM and 18.6 µM | Potency [5] 16.6 µM
0.475 and 0.837: Z-AUC ([8]; measured here: PEO1 parental Z-AUC)
inactive: outcome [1] | Potency [2] | outcome [3] | Potency [6] | Potency [7] | Z-AUC [8] 0.612 and 1.13 | activity, negative = inhibition ([9]; parasite line A) -3.09% | activity, negative = inhibition ([9]; parasite line B) -9.52% | Potency (3D7) | Potency (AA1029) | Potency (AS120) | Potency (ATS189) | Potency (ATS95) | Potency (C2A) | Potency (CP185) | Potency (CP191) | Potency (CP192) | Potency (CP194) | Potency (CP201) | Potency (CP203) | Potency (CP211) | Potency (CP215) | Potency (CP217) | Potency (CP237) | Potency (CP238) | Potency (CP247) | Potency (CP250) | Potency (CP252) | Potency (CP256) | Potency (CP260) | Potency (CP265) | Potency (CP266) | Potency (CP268) | Potency (CP269) | Potency (CP286) | Potency (CP291) | Potency (CP297) | Potency (CP305) | Potency (CP315) | Potency (CP325) | Potency (CP329) | Potency (CP335) | Potency (DFO2036) | Potency (Dd2) | Potency (FAB9) | Potency (GB4) | Potency (HB3) | Potency (JCK) | Potency (N140) | Potency (P93_24) | Potency (P94_40) | Potency (PAD) | Potency (PC15) | Potency (PC26) | Potency (PC49) | Potency (SC27B) | Potency (TAB113) | Potency (TAB165)
0.77 and 1.19: Z-AUC ([8]; measured here: PEO4 Z-AUC)
